From PubChem BioAssay (NCI)
This is part of a sample that, as a whole, favours compounds with a hit. Of some 79,000 tested, about 15% had one in any assay. Activity calls are given as the source filed them. Cut-off read from the data, not from the text of the source: active = growth inhibition above about 70%; inactive = the rest.

Tests used:
[1] = NCI Yeast Anticancer Drug Screen. Data for the rad50 strain (AID 155);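 note: 0% = growth of vehicle-only cultures of the same strain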; settings: S. cerevisiae rad50 strain growth inhibition; at 50.0 µM; stronger effect = higher value
Method in brief: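 Inhibition values express reduced yeast growth in compound-treated cultures relative to vehicle-treated controls.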

[2] = NCI Yeast Anticancer Drug Screen. Data for the mec2-1 strain (AID 157); settings: S. cerevisiae mec2-1 strain, at 50.0 µM, stronger effect = higher value
Method in brief: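 Cells of the genetically defined mec2-1 yeast strain are incubated with test compound. Inhibition of growth is calculated against vehicle-treated controls.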

[3] = NCI Yeast Anticancer Drug Screen. Data for the sgs1 mgt1 strain (AID 161);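 note: 0% = growth of cultures given vehicle only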; settings: S. cerevisiae sgs1 mgt1 strain, at 50.0 µM, stronger effect = higher value
Method in brief: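 Genetically altered yeast, compound exposure, growth inhibition relative to vehicle.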

[4] = NCI Yeast Anticancer Drug Screen. Data for the cln2 rad14 strain (AID 165);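 note: 0% = growth equal to vehicle treated cultures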; settings: S. cerevisiae cln2 rad14 strain, at 50.0 µM, stronger effect = higher value
Method in brief: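 The screen exposed genetically defined yeast (cln2 rad14) to test compounds and scored growth inhibition relative to vehicle-treated controls.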

[5] = NCI Yeast Anticancer Drug Screen. Data for the bub3 strain (AID 167); settings: S. cerevisiae bub3 mutant strain, at 50.0 µM, stronger effect = higher value
Method in brief: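 Steps: expose the mutant yeast strain to compound; grow alongside vehicle-treated cultures; measure growth; express inhibition against the vehicle cultures.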

[6] = NCI Yeast Anticancer Drug Screen. Data for the mlh1 rad18 strain (AID 175); settings: S. cerevisiae mlh1 rad18 strain growth inhibition; at 50.0 µM; stronger effect = higher value
Method in brief: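 Compound-treated yeast growth, normalised to vehicle controls. Strain bears defined DNA repair mutations.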

Measured: growth inhibition

O=C(NC(Cc1ccc(O)cc1)C(=O)O)C(=O)c1c[nH]c2ccc([N+](=O)[O-])cc12 (configuration not stated)
inactive: [1] 3.45% | [2] 1.45% | [3] -23.1% | [4] 0.45% | [5] 2.8% | [6] 26.9%

C=C1CC(Cn2cc(C)c(=O)[nH]c2=O)(c2ccc(-c3ccccc3)cc2)OC1=O (configuration not stated)
inactive: [1] 8.9% | [2] -5.35% | [3] 38.6% | [4] 37.7% | [5] 29.5% | [6] 47.1%

O=C(Nc1ccc(F)c([N+](=O)[O-])c1)Nc1ccccc1C(F)(F)F
inactive: [1] 3.95% | [2] 29.6% | [3] 33.8% | [4] -3.5% | [5] 31.3% | [6] 25.8%

CCOc1ccc(Br)cc1/C=N\NC(=O)c1ccccc1N(C)C
inactive: [1] -8.8% | [2] -11.6% | [3] -16.8% | [4] -23.6% | [5] -2.25% | [6] -11.2%

COc1ccc(C23CCC(=O)N2CCS3)cc1 (configuration not stated)
inactive: [1] -1.25% | [2] -20.3% | [3] -10.7% | [4] 8.15% | [5] 30% | [6] 2.8%

O=C1C=CC(=O)C2CC=CCC12 (configuration not stated)
inactive: [1] 24.2% | [2] 50.4% | [3] 1.7% | [4] -6.15% | [5] 4.55% | [6] 26.1%

COC(=O)/C(=N/NC(N)=O)C(C(=O)OC)C(=O)C(=O)Nc1ccc(Cl)cc1 (configuration not stated)
inactive: [1] 1.4% | [2] -21.8% | [3] -16.9% | [4] 13.8% | [5] -14.4% | [6] -34.5%

CC(=O)OC1COC(Cl)C(OC(C)=O)C1OC(C)=O (configuration not stated)
inactive: [1] -4.95% | [2] -2.9% | [3] 0.1% | [4] 3.95% | [5] -8.95% | [6] 1.75%

NCCSS(=O)(=O)CCN
inactive: [1] -17.4% | [2] -4.6% | [3] 18.4% | [4] -18.4% | [5] 1.95% | [6] 3.4%

CN(C)C(=O)Nc1ccc(F)cc1
inactive: [1] -5.75% | [2] -25.6% | [3] 13.6% | [4] -20.6% | [5] -24.9% | [6] -16.6%

CC1CN(CCO)C(C)(C)C1 (configuration not stated)
inactive: [1] 4.6% | [2] 17.8% | [3] -6.3% | [4] -12.8% | [5] -9.2% | [6] -17%

COC(=O)C1C(=O)C=C(O)C2CCCCC21 (configuration not stated)
inactive: [1] 2.05% | [2] -2.85% | [3] -0.35% | [4] -63% | [5] -30.9% | [6] 2.5%

CC(=O)Nc1cc(NC(C)=O)c(N=O)c(NC(C)=O)n1
inactive: [1] -19.5% | [2] -13.2% | [3] -0.7% | [4] -3.45% | [5] -15.8% | [6] 7.35%

O=C(Cc1csc(N=Nc2c(O)[nH]c3ccccc23)n1)Nc1ccccc1
inactive: [1] -16.2% | [2] -24.4% | [3] -6.35% | [4] -8.75% | [5] -7.05% | [6] 10.9%

BrCCC1CCCCCC1
inactive: [1] 8.75% | [2] -5.4% | [3] 5.85% | [4] 6.05% | [5] -4.25% | [6] 1.3%

Cc1ccc(N=C(N)NC#N)cc1
inactive: [1] -11.9% | [2] -46% | [3] -27.1% | [4] 16.6% | [5] -34% | [6] -7.75%

Cc1ccccc1N=C(N)Nc1ccccc1
inactive: [1] 5.5% | [2] -4.85% | [3] -3.9% | [4] -43.3% | [5] -10.6% | [6] -6.7%

CN(C)CCCN1N=Nc2cccc3cccc1c23
inactive: [1] 1.75% | [2] 8.25% | [3] -14.3% | [4] 11.7% | [5] 15.2% | [6] 20.1%

CC(C)(C)n1nc(C2CC2)c(Br)c1NC(=O)c1ccc(Cl)cc1
inactive: [1] -4.45% | [2] -0.95% | [3] 22.9% | [4] 0.45% | [5] 11.1% | [6] 1.7%

COC1=NS(=O)(=O)C2(O1)c1ccccc1-c1ccccc12
inactive: [1] 15.2% | [2] 17.2% | [3] 11.4% | [4] 13.2% | [5] 25.8% | [6] 12.3%

c1ccc(CSc2nc3ccccc3nc2-c2cccs2)cc1
inactive: [1] -48.7% | [2] -51.9% | [3] -34.5% | [4] -1.85% | [5] -51.9% | [6] -29.8%

COc1cc2c(c(OC)c1OC)-c1ccc(S(=O)(=O)Cc3ccccc3)c(=O)cc1C(NC(C)=O)CC2 (configuration not stated)
inactive: [1] 34.5% | [2] 16.2% | [3] 9.8% | [4] -2.3% | [5] 1.25% | [6] 21.8%

COc1cccc(-c2cc(=O)c3cc(N4CCCC4)ccc3[nH]2)c1
inactive: [1] -26.3% | [2] -15.2% | [3] -19.9% | [4] 8.6% | [5] -21.6% | [6] -19.1%

CC(=O)OC[C@@H](COC(=O)/C=C/c1ccc(O)cc1)OC1OC(CO)C(O)C(O)C1O (some centres not stated)
inactive: [1] -1.45% | [2] -37.2% | [3] -21.8% | [4] 1.7% | [5] -17.1% | [6] -1.8%

CC(C)(C)c1cc(-c2c3nc(c(-c4cc(C(C)(C)C)cc(C(C)(C)C)c4)c4ccc([nH]4)c(-c4cc(C(C)(C)C)cc(C(C)(C)C)c4)c4nc(c(-c5cc(C(C)(C)C)cc(C(C)(C)C)c5)c5ccc2[nH]5)C=C4)C=C3)cc(C(C)(C)C)c1
inactive: [1] 19.8% | [2] 15.4% | [3] 24.2% | [4] 23.3% | [5] 2.6% | [6] 31.2%

CC(=O)Nc1ccc2c(c1)C(=O)c1ccc(S(C)(=O)=O)cc1-2
inactive: [1] 14.8% | [2] -1.15% | [3] -0.95% | [4] 3.5% | [5] -0.85% | [6] -3.35%

CCOC(=O)C1C(c2ccccc2)ON(c2ccccc2)C1c1cccc([N+](=O)[O-])c1 (configuration not stated)
inactive: [1] 22.2% | [2] 3.9% | [3] -4.05% | [4] -11.5% | [5] 3.3% | [6] 1.65%

Fc1ccc(-c2nnc(-c3ccccc3)o2)cc1
inactive: [1] 21.4% | [2] 19.1% | [3] 25.2% | [4] 7.2% | [5] 31.4% | [6] 8.15%

Clc1cnc2ccccc2c1
inactive: [1] 24.4% | [2] 6% | [3] 14.1% | [4] 22.8% | [5] 2.7% | [6] 28.8%

Cc1cccc(C(=O)OC2CCCCC2)c1
inactive: [1] 1.85% | [2] 1.2% | [3] -3.1% | [4] -30.4% | [5] 23.9% | [6] 0.5%

CN(C=O)c1ccc(C(=O)O)cc1
inactive: [1] 4.35% | [2] 11.9% | [3] -6.25% | [4] 2% | [5] 17.6% | [6] 10.6%

CCOC(=O)NC(Nc1ccc([N+](=O)[O-])cc1)(C(F)(F)F)C(F)(F)F
inactive: [1] 45.4% | [2] 40.2% | [3] 22.8% | [4] 32.1% | [5] 42% | [6] 59.1%

CCCNC1CC(n2cc(C)c(=O)[nH]c2=O)OC1CO (configuration not stated)
inactive: [1] -11.4% | [2] -7.85% | [3] -25.3% | [4] -14.7% | [5] -31.8% | [6] -26.8%

Cc1cc(=O)n(Cc2ccco2)c(=S)[nH]1
inactive: [1] 25.1% | [2] -25.4% | [3] 14.6% | [4] 0.75% | [5] -0.9% | [6] -9%

Cc1cc(Br)ccc1N=Cc1ccc(C=Nc2ccc(Br)cc2C)cc1
inactive: [1] -6.75% | [2] -17.6% | [3] -11.8% | [4] -2.5% | [5] -3.65% | [6] -0.2%

CC(C)N(C(C)C)C1C=CC(N(C(C)C)C(C)C)CC1 (configuration not stated)
inactive: [1] 5% | [2] -15.9% | [3] 2.3% | [4] -33.6% | [5] -7.3% | [6] -0.35%

CC(C)CC(=O)NS(=O)(=O)c1ccccc1
inactive: [1] -6.15% | [2] 5.05% | [3] -3.05% | [4] 5.2% | [5] -17.4% | [6] -22.2%
